A short description of assay [1]: binders of probe aFSTL3 on microarray, primary screen, stem cell growth factor project, biochemical, small-molecule microarray, fluorescence 635/667 (AID 1064).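 Note: measures binding of the biotinylated anti-FSTL3 antibody to printed compounds.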 The conditions noted are these: higher = more signal.
Assay [2] in a line: binders from COS7 lysate, DM2A8 probe, primary screen, torsin A project, cell lysate, small-molecule microarray, fluorescence 635/667 (AID 1065). The note with it: higher = more signal, COS7 lysate expressing mutant human TOR1A.
The nature of assay [3]: binders of probe aFGF2 on microarray, primary screen, stem cell growth factor project, biochemical, small-molecule microarray, fluorescence 635/667 (AID 1067).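 Note: measures binding of biotinylated aFGF2 protein to printed compounds on slides; z-score merges feature fluorescence and signal-to-noise across triplicate slides.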 The conditions noted are these: higher = more signal.
The nature of assay [4]: binders of probe aFGF10 on microarray, primary screen, stem cell growth factor project, biochemical, small-molecule microarray, fluorescence 635/667 (AID 1071).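 Note: score merges 667 nm spot intensity and signal to noise from triplicate slides.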 The note with it: higher = more signal.
Assay [5] deals with Neurogenic locus notch homolog protein 2 (Homo sapiens) (UniProt Q04721). Briefly: Notch2 binders on small-molecule microarrays, primary screen, biochemical, small-molecule microarray, 635 nm fluorescence, stem cell growth factors (AID 1073). The note with it: Notch2 binding, higher = more signal.
Sequence of Neurogenic locus notch homolog protein 2 (Homo sapiens) (Q04721 whole entry, looked up, canonical isoform): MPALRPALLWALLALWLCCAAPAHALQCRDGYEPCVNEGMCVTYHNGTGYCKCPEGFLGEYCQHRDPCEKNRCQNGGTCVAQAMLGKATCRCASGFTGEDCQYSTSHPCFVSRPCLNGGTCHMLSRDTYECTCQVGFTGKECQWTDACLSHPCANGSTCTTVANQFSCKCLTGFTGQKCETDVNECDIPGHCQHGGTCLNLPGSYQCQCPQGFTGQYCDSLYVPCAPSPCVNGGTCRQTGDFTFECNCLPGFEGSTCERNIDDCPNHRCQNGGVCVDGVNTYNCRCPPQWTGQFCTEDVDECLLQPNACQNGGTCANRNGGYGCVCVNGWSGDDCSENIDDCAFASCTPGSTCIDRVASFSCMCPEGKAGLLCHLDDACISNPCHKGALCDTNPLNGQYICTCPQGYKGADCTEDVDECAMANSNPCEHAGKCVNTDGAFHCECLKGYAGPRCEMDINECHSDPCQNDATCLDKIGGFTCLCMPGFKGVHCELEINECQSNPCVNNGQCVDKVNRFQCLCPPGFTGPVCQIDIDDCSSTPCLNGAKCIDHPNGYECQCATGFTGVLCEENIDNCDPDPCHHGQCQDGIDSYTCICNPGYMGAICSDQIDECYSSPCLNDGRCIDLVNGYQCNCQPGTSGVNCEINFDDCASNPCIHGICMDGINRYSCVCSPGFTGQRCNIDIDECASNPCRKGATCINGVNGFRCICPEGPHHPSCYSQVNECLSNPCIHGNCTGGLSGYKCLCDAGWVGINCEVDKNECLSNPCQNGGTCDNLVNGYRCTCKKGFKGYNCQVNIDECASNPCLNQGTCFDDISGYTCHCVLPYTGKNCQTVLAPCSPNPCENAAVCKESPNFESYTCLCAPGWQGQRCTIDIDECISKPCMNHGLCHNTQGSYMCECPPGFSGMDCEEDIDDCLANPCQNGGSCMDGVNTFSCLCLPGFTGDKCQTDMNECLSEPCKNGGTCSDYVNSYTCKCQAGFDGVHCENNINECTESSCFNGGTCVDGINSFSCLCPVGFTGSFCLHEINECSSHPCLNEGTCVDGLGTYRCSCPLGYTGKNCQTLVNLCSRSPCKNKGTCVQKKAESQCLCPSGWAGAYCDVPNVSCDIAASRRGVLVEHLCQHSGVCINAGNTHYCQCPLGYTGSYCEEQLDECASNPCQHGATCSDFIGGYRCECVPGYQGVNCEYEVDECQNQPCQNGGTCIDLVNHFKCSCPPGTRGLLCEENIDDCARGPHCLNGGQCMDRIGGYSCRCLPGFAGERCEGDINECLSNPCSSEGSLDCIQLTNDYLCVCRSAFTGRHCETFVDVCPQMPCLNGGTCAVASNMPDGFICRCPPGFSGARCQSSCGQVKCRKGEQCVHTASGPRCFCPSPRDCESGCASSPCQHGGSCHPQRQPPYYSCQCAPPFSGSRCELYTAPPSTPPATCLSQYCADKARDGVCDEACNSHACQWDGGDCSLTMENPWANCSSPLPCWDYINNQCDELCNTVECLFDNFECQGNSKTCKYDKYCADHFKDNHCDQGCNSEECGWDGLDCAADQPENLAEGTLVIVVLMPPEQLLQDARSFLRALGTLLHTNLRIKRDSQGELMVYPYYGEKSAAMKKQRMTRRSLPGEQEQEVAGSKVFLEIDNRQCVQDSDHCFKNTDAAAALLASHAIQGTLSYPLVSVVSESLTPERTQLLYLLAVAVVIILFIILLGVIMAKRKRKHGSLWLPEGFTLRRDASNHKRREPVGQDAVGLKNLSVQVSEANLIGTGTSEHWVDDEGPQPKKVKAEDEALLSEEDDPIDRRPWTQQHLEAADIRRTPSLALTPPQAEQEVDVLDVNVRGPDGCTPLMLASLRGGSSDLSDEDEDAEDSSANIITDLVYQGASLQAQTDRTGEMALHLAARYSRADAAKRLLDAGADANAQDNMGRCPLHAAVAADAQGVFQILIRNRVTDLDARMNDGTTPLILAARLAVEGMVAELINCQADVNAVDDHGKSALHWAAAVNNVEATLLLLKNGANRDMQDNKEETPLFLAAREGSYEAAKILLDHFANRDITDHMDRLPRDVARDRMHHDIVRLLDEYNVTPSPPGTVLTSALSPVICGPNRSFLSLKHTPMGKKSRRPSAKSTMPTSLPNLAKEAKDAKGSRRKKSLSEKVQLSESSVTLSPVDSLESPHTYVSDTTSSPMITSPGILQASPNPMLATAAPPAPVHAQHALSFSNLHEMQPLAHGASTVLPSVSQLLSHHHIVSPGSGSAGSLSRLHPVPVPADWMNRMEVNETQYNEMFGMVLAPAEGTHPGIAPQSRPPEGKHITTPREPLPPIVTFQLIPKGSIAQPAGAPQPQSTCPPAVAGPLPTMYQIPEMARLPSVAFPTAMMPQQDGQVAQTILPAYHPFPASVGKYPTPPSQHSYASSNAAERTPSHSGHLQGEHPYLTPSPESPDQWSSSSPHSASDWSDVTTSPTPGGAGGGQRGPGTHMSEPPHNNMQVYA
Assay [6] addresses Pro-neuregulin-1, membrane-bound isoform (Homo sapiens) (UniProt Q02297). Briefly: NRG1 binders on small-molecule microarrays, primary screen, psychiatric disease protein project, biochemical, small-molecule microarray, fluorescence 635/667 (AID 1075).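 Note: score combines 667 nm spot fluorescence with signal to noise.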 The note with it: NRG1 binding, 635 nm fluorescence, higher = more signal.
In assay [7] the test system is Neuregulin-1 EGF-like domain. Briefly: binders of neuregulin-1 EGF-like domain, primary screen, biochemical, small-molecule microarray, 635 nm fluorescence (AID 1081).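 Note: binding of the protein to compounds printed on small-molecule microarray slides.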 The conditions noted are these: small-molecule microarray binding, higher = more signal.
Assay [8] can be described thus: FRG1 promoter luciferase signal modulators, primary screen, FRG1 inhibition for FSHD, cell-based, C2C12 myotubes, firefly/Renilla luciferase, luminescence (AID 1084). The note with it: higher = more signal, called active from +8 up or from −8 down.
The nature of assay [9]: binders of probe aFST on microarray, primary screen, stem cell growth factor project, biochemical, small-molecule microarray, fluorescence 635/667 (AID 1086).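 Note: score merges 667 nm fluorescence with signal-to-noise of each printed compound spot.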 The conditions noted are these: higher = more signal.
Assay [10] can be described thus: binders of probe aHhip on microarray, primary screen, stem cell growth factor project, biochemical, small-molecule microarray, fluorescence 635/667 (AID 1087).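 Note: score merges spot fluorescence at 667nm with spot signal to noise ratio.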 The note with it: higher = more signal.

Active and inactive are the calls of the source.

Sequence of Pro-neuregulin-1, membrane-bound isoform (Homo sapiens) (Q02297 whole entry, looked up, the tested form may be a part, canonical isoform): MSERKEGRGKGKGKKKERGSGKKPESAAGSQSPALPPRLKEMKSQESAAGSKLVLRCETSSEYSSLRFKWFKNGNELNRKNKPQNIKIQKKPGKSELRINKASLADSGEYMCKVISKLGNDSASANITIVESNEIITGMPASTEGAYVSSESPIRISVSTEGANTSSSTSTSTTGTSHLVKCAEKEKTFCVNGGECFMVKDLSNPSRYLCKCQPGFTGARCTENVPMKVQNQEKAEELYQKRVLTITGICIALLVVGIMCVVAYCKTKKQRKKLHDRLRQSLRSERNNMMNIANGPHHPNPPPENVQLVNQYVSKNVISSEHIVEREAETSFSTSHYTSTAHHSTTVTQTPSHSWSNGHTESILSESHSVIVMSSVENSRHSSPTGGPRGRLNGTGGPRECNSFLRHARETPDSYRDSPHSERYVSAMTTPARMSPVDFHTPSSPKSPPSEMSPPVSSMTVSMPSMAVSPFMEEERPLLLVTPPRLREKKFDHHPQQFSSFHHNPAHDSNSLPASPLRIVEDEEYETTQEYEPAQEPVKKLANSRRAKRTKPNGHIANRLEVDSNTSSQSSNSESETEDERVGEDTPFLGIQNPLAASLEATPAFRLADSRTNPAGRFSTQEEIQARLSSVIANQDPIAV

For `Cc1ccc(N2C(=O)c3ccccc3[C@@H](C(=O)NCc3ccccc3)[C@@H]2c2ccc(CO)cc2)nc1`, the composite z-score in assay [1] was 0.462; in assay [2], 0.205; in assay [3] it was -0.128; in assay [4], -0.741; in assay [5] it was -0.272; in [6] it was -0.161. Also, the composite z-score turned out to be 0.908 in [7], 0.174 in assay [9] and 0.0807 in assay [10]. The z-score in assay [8] was -0.702 (inactive).

Turning to `CO[C@@H]1COC(=O)[C@H](COCc2ccccc2)NC(=O)CC=C[C@@H](C)[C@H](OC)COC(=O)[C@H](COCc2ccccc2)NC(=O)CC=C[C@H]1C`, the composite z-score was -0.594 in assay [1]; 0.334 in [2]; -0.138 in assay [3]; -0.0596 in [4]; 0.0136 in assay [5]; 0.567 in assay [6]. Besides, the composite z-score in assay [7] is -0.618; in assay [9] it was -0.0224; in assay [10], -0.0994. Besides, in assay [8], the z-score is -0.496 (inactive).

On to `Cc1ccc(S[C@]2(C(=O)NCCCN(C)C)CC(=O)N(C3CCCCC3)[C@@H]2c2ccc(CO)cc2I)cc1`, for which the composite z-score was 1.93 in assay [1]; -0.697 in [2]; -0.113 in assay [3]; -0.546 in assay [4]; -0.197 in assay [5]; 0.266 in assay [6]. The composite z-score in assay [7] was 0.942; in assay [9], 0.235; in assay [10] it was -0.0645. The z-score in assay [8] was -1.31 (inactive).

Regarding `CC(=O)NCCCC[C@@H]1NC(=O)[C@@H]2C[C@H](C(=O)NCCCCCCN(C)C)[C@H](c3ccc(O)cc3)N2C1=O`, the composite z-score was -0.438 in assay [1]; 1.71 in assay [2]; 0.0513 in [3]; 1.19 in assay [4]; 0.734 in assay [5]; 1.56 in assay [6]. In addition, the results for the composite z-score in [7], in [9] and in assay [10] were 1.51, 0.541 and 0.797, respectively. In addition, the z-score in [8] is 4.01 (inactive).

With `CC(C)N1CC=CC23O[C@@H]4/C=C\CCCOC(=O)C4[C@H]2C(=O)N(CCCCCO)[C@@H]3C1=O` (stereo not given in full), the composite z-score in assay [1] was 0.378; in assay [2], 2.29; in [3], -0.226; in assay [4], -1.52; in assay [5], -2.17; in assay [6], 1.16. Further, the values for the composite z-score in assay [7], in assay [9] and in assay [10] were 0.665, -0.729 and 0.0176, respectively. Also, in [8], the z-score is 0.561 (inactive).

Regarding `COc1ccc([C@H]2C[C@H]3C(Br)=C[C@]2(OC)C(=O)[C@]32CO2)cc1`, the composite z-score in assay [1] is -0.207; in assay [2] it was -0.187; in assay [3], -0.0563; in [4], 1.02; in [5], -0.203; in assay [6], -0.228. For the same molecule, the results for the composite z-score in [7], in [9] and in [10] were -0.0338, 0.198 and 0.0722, respectively. The z-score in assay [8] was 0.926 (inactive).

In the case of `CC(C)(C)OC(=O)CC[C@]1(C(=O)N2CCCCC2)N=C(c2ccc(OCCCO)cc2)O[C@H]1c1ccccc1`, the composite z-score in [1] was -0.187; in assay [2], 1.67; in [3], 0.136; in assay [4], 1.07; in assay [5] it was 1.55; in assay [6], 1.53. The composite z-score was 1.27 in assay [7], 0.772 in [9] and -0.299 in assay [10]. In addition, the z-score in assay [8] is -4.25 (inactive).

Turning to `CN1C(=O)C2C=CC(C(O)C3CC=CCC3)N(Nc3ccccc3)C2C1=O` (stereo not given), the composite z-score worked out at 0.0125 in assay [1]; 1.54 in assay [2]; 0.0631 in assay [3]; 0.752 in assay [4]; 1.62 in [5]; 1.85 in assay [6]. The results for the composite z-score in assay [7], in assay [9] and in assay [10] were 1.29, 0.733 and 0.382, respectively. Besides, in assay [8], the z-score is 0.294 (inactive).

Consider `COc1ccc([Si](C)(C)[C@H]2[C@H](CC(=O)N(CCO)Cc3ccccc3)O[C@@]3(C(=O)N(C)c4ccccc43)[C@@H]2C)cc1`, for which the composite z-score is -0.412 in assay [1]; 0.919 in [2]; 0.0248 in assay [3]; 0.877 in [4]; -0.0546 in [5]; 0.67 in assay [6]. The composite z-score was 0.938 in assay [7], 0.291 in assay [9] and -0.21 in assay [10]. Further, the z-score in [8] is -1.39 (inactive).

In the case of `C=C(CCCC)/C(=C/C[C@H](OC(=O)c1ccncc1)c1cccc(OCCO)c1)c1cc(C(=O)OC)ccc1OC`, the composite z-score in assay [1] was -0.195; in assay [2] it was 0.422; in assay [3], 0.0346; in assay [4] it was 1.05; in assay [5], -0.0883; in assay [6], 0.0742. In addition, the composite z-score is 0.952 in assay [7], 0.104 in assay [9] and 0.0854 in assay [10]. For the same molecule, the z-score in assay [8] is 5.01 (inactive).

Turning to `O=C1O[C@@H](c2ccccc2)[C@@H](c2ccccc2)N2[C@@H](c3ccccc3OCCO)[C@]3(C(=O)Nc4ccc(C#CC5=CCCCC5)cc43)[C@@H](C(=O)O)[C@H]12`, the composite z-score in [1] is 0.294; in assay [2], 0.416; in assay [3] it was 0.0248; in assay [4], 0.627; in assay [5], 1.44; in assay [6], 0.391. Further, the results for the composite z-score in assay [7], in assay [9] and in [10] were 1.1, 0.415 and -0.226, respectively. Moreover, the z-score in [8] is -1.6 (inactive).

Turning to `O=C(N1CCCCC1)[C@@]1(CCS(=O)(=O)c2ccccc2)N=C(c2ccc(OCCCO)cc2)O[C@H]1c1ccccc1`, the composite z-score in assay [1] is 0.151; in assay [2], 0.529; in [3] it was 0.236; in [4] it was 0.685; in assay [5] it was 1.4; in assay [6] it was 0.0933. The composite z-score in assay [7] was 1.23; in assay [9], 1.51; in assay [10], -0.0645. The z-score in assay [8] is -0.144 (inactive).

As to `COC(=O)C[C@H]1O[C@]2(C(=O)N(Cc3ccccc3)c3ccc(I)cc32)[C@@H](C)[C@@H]1[Si](C)(C)c1ccc(OC)cc1`, the composite z-score was 0.224 in assay [1]; -0.529 in [2]; -0.22 in [3]; 0.262 in assay [4]; -0.385 in assay [5]; -0.121 in [6]. In addition, the composite z-score in assay [7] is -0.241; in assay [9] it was -0.145; in assay [10], -0.16. For the same molecule, the z-score in assay [8] is 0.184 (inactive).

For `O=C1c2ccccc2[C@](Cc2ccccc2I)(C(=O)NCc2ccccc2)[C@H](c2ccc(CO)cc2)N1Cc1ccccc1C(F)(F)F`, the composite z-score in assay [1] is 0.988; in assay [2] it was 0.077; in assay [3] it was -0.131; in assay [4], -0.787; in [5], -1.28; in assay [6] it was 0.385. Also, the values for the composite z-score in [7], in assay [9] and in [10] were -0.56, -0.318 and -0.134, respectively. For the same molecule, in [8], the z-score was -1.98 (inactive).

For `Cc1ccc(S[C@]2(C(=O)NC(C)C)CC(=O)N(C3Cc4ccccc4C3)[C@@H]2c2ccc(CO)cc2)cc1`, the composite z-score is -0.796 in assay [1]; 0.172 in assay [2]; -0.148 in [3]; 0.301 in assay [4]; -0.586 in assay [5]; 1.42 in assay [6]. Also, the composite z-score in assay [7] is 0.62; in [9] it was -0.554; in [10], -0.292. Moreover, the z-score in [8] is -2.74 (inactive).

In the case of `Cc1ccc(N2C(=O)c3ccccc3[C@@H](C(=O)NCC(F)(F)F)[C@@H]2c2ccc(CO)cc2)nc1`, the composite z-score is 1.83 in assay [1]; -1.33 in [2]; -0.195 in [3]; -1.11 in assay [4]; -2.11 in assay [5]; 1.15 in assay [6]. The results for the composite z-score in assay [7], in [9] and in [10] were 1.26, -0.869 and -0.539, respectively. In [8], the z-score is -0.307 (inactive).

As for `O=C1OCCC/C=C\[C@H]2OC34C=CCN(CCN5CCOCC5)C(=O)[C@H]3N(CCCCCO)C(=O)[C@@H]4C12` (stereo not given in full), the composite z-score in assay [1] is -0.0623; in assay [2] it was -0.658; in [3] it was -0.174; in assay [4], -0.156; in [5], -0.822; in assay [6], -0.179. Further, the values for the composite z-score in assay [7], in assay [9] and in assay [10] were 0.65, -0.676 and -0.226, respectively. Besides, the z-score in assay [8] is 1.48 (inactive).

These data come from PubChem BioAssay.
